# Bioassay records deposited in PubChem by National Center for Advancing Translational Sciences (NCATS).
# Pol iota inh: qHTS for Inhibitors of Polymerase Iota. Potency, µM (doses to about 115 µM), inactives show top-dose activity, negative = inhibition, most hits filed as inhibitors. DNA polymerase iota (Homo sapiens), Q9UNA4. 390,000 compounds, 1% hits. Pol iota fluorescent replication assay, 10 min
#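 Fluorescent replication assay read twice, at 0 min and 10 min after adding 50 nM (final) substrate. Enzyme (10 nM) and compounds were first incubated 15 min at room temperature; enzyme-free buffer wells were negative controls.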
# POLK inh: qHTS for Inhibitors of Polymerase Kappa; Potency, µM (titrated, usually from 107 µM), inactives show at the highest dose activity, negative = inhibition, most hits filed as inhibitors; 400,000 compounds, 0.53% hits; purified Pol kappa, fluorescent DNA synthesis assay, 10 min; AID 588579, 2011; note: % is set by controls: 0 for no effect and ±100 for the full control effect
# Target sequence (Q9UBT6 whole entry, looked up): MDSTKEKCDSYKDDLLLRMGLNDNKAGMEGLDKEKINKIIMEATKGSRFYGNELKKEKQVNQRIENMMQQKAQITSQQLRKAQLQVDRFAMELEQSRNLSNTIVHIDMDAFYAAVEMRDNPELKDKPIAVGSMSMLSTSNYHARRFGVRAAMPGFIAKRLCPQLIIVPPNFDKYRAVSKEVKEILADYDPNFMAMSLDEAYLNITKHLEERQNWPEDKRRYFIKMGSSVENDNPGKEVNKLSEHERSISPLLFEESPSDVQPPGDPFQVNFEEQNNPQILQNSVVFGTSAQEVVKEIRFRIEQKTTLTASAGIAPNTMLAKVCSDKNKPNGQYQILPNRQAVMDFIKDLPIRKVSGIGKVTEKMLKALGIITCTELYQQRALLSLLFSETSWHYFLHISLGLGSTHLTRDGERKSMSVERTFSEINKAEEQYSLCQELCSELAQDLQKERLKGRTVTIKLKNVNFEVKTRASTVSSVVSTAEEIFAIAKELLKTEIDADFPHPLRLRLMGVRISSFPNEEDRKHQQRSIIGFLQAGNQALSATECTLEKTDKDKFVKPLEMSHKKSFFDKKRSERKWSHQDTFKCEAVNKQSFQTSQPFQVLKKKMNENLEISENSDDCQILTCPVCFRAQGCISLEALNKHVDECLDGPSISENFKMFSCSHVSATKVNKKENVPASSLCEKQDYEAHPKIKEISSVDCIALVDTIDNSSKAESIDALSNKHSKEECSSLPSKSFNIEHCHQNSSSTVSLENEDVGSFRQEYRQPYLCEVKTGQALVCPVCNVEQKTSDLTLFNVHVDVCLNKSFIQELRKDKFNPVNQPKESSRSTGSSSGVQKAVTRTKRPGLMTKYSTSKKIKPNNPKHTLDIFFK
#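 Activity was followed as the change in fluorescence between reads at 0 and 10 min after starting the reaction with 50 nM substrate. Beforehand, 10 nM polymerase had been preincubated with compound for 15 min at room temperature.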
# FEN1 inhibitor: qHTS Assay for the Inhibitors of Human Flap endonuclease 1 (FEN1); P39748; Recombinant FEN1 flap cleavage, fluorescence, 15 min; Potency, µM (titrated, usually from 114 µM), for inactives: at the top dose activity change, negative = inhibition, usual class: inhibitors; 390,000 compounds, 0.35% hits; AID 588795, 2011; note: % is set by controls: 0 for no effect and ±100 for the full control effect; nearly all actives have a fitted effect of over 65% in size
#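 Potency values derive from four-parameter Hill fits of normalized qHTS data. The reaction used 10 nM FEN1 preincubated 15 min at room temperature with compound, then 50 nM DNA substrate, read at 0 and 15 min.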
# WRN helicase inh: qHTS for Inhibitors of WRN Helicase. Bifunctional 3'-5' exonuclease/ATP-dependent helicase WRN (Homo sapiens), Q14191. WRN helicase unwinding, fluorescent forked duplex, kinetic. Potency, µM (titrated, usually from 114 µM), without a hit: at the highest dose activity change, negative = inhibition, actives largely listed as inhibitors. 360,000 compounds, 0.46% hits; note: % is set by controls: 0 for no effect and ±100 for the full control effect; nearly all actives have a fitted effect of over 55% in size
#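 Enzyme (20 nM final) and test compound sit together 15 min at room temperature before substrate addition. Substrate is a single-forked duplex oligonucleotide (100 nM) labelled with fluorophore and quencher, with 2 mM ATP; helicase unwinding raises red fluorescence, read kinetically.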
# Pol beta inh: qHTS Assay for Inhibitors of DNA Polymerase Beta; Pol beta primer extension/strand displacement, fluorescence kinetic; AID 485314, 2010; 340,000 compounds, 1.3% hits; Potency, µM (highest dose often 114 µM), inactives show at the top dose activity change, negative = inhibition, hits mostly inhibitors; note: % is set by controls: 0 for no effect and ±100 for the full control effect
#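 Pol beta (10 nM) was preincubated with compound for 15 min at room temperature. The reaction was then started with 50 nM substrate and read immediately and after a further 10 min at room temperature.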
# Pol eta inh: qHTS for Inhibitors of Polymerase Eta. Potency, µM (top dose mostly 114 µM), for the others: at the highest dose activity change, negative = inhibition, usual class: inhibitors. recombinant Pol eta, fluorescent DNA replication assay. 390,000 compounds, 1.2% hits. DNA polymerase eta (Homo sapiens), Q9Y253; note: % is set by controls: 0 for no effect and ±100 for the full control effect
#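 Pol eta at 10 nM preincubated with compounds 15 min at room temperature; reaction started with fluorescent substrate (50 nM final) and read kinetically at 0 and 10 min.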
# * marks the source's active call; other numbers are inactive results; ? = inconclusive; · = not tested or not shown; ! = a repeat was not active; [ ] = dose if it differs, or a comment. Sampled rows, rich in hits. Any-hit rate of the full collection: about 2.4%. Calls come from the whole dose curve; as a rule, active = well fitted curve in the direction sought with a large enough effect; inconclusive = small, poorly fitted or top-dose-only effect, or another doubt; inactive = no such curve, though single readings can be large; an effect the other way counts as inactive or inconclusive. Potency is the fitted concentration of half-maximal effect.
SMILES,Pol iota inh,POLK inh,FEN1 inhibitor,WRN helicase inh,Pol beta inh,Pol eta inh
Oc1c(Br)cc(/C=N/n2c(-c3ccccc3)n[nH]c2=S)c(Br)c1O,·,·,·,·,0.25µM*,·
CCOC(=O)/C(C#N)=C/c1cccn1-c1ccc(Cl)cc1,84%,2%,8%,-3%,-7%,-20%
CC(=O)Oc1ccc(C(=O)Nc2cccc(-c3nnc(-c4ccco4)o3)c2)cc1,58%,-15%,-1%,-32%,20µM*,-14%
O=C(NC1CCCC1)c1sc(=S)n2c1[nH]c(=O)c1ccccc12,?,-24%,?,-30%,?,56µM*
CSc1nsc(/C=C/Nc2ccc(F)cc2F)c1C#N,119%,-22%,-13%,-35%[57.1 µM],-8%,5%
O=C1CCCC(O)=C1C(C#Cc1ccccc1)C1=C(O)CCCC1=O,10%,-32%,2%,?,?,14%
COc1cc(/C=C2/C(=N)N3N=C(C)SC3=NC2=O)ccc1OS(=O)(=O)c1ccc(C)cc1,?,-4%,-3%,-29%,-3%,-17%
Fc1ccc(Nc2nc(-c3ccncc3)cs2)cc1,86%,-19%,1%,-7%,10µM*,5%
CCOc1ccc(C2c3c(oc4ccc(C)cc4c3=O)C(=O)N2c2nc(C)c(C)s2)cc1OC (stereo unspecified),-2%,-15%,-9%,·,1%,-12%
O=C(Nc1cccc(F)c1)c1ccc2c(c1)N(Cc1ccccc1)C(=O)c1ccccc1S2(=O)=O,14%,-10%,5%,·,-17%,-12%
COc1ccc(N(CC(C)C)S(=O)(=O)c2nnc(NC(=O)c3ccco3)s2)cc1,?,-18%,-3%,6%[11.6 µM],0%,79µM*
O=C(Nc1cccc(C(=O)Nc2ccc(S(=O)(=O)O)c3cc(S(=O)(=O)O)cc(S(=O)(=O)O)c23)c1)Nc1cccc(C(=O)Nc2ccc(S(=O)(=O)O)c3cc(S(=O)(=O)O)cc(S(=O)(=O)O)c23)c1,10µM*,1.9µM*,1µM*,·,2.4µM*,1.8µM*
CC(C)CC(NC(=O)OC(C)(C)C)c1cn([C@@H](Cc2ccc(O)cc2)C(=O)N2CCN(C(=O)OC(C)(C)C)CC2)nn1 (stereo partly specified),15%,-7%,-5%,-6%,35µM*,-22%
Cc1nn(CC(=O)NCCCc2ccccc2)c(=O)c2cccn12,12%,5%,20%,0%,4%,-9%
CC1=NNC(=O)/C1=C\c1cn(-c2ccccc2)nc1-c1ccc(F)cc1,25µM*,-9%,-14%,-21%,6%,-8%
Cc1ccc(CNC(=O)CCc2nnc3ccc(N4CCC5(CC4)OCCO5)nn23)cc1,?,79µM*,-7%,4%[11.6 µM],14%,-13%
O=C(O)CC1CCC(=C(Cl)Cl)C1 (stereo unspecified),?,-16%,-17%,-19%,?,50µM*
Cc1cc(/C=C2\SC(=S)NC2=O)c(C)n1C1CC1,?,?,-2%,?,25µM*,?
CN=C1SC(CC(=O)NCCc2ccc(OC)c(OC)c2)C(=O)N1C (stereo unspecified),?,?,-1%,3%,1%,56µM*!
CC1(C)C(/C=C/C=C/C=C/C=C2\N(CCCCS(=O)(=O)O)c3ccc4ccccc4c3C2(C)C)=[N+](CCCCS(=O)(=O)[O-])c2ccc3ccccc3c21,13µM*,22µM*,20µM*,45µM*,·,7.1µM*
COc1cc(NS(=O)(=O)c2cc(NC(C)=O)ccc2OC)c(OC)cc1NC(=O)c1ccccc1,?,-23%,11%,-8%[11.6 µM],·,45µM*
O=C(CCS(=O)(=O)c1ccc(Br)cc1)NCc1ccc(F)cc1,-83%,?,-1%,-16%,?,40µM*
CCCCn1c(SCC(=O)NC(=O)NCc2ccco2)nc2cc(S(N)(=O)=O)ccc21,?,?,8%,-9%[11.6 µM],28µM*,79µM*
FC(F)(F)c1ccc(-c2noc(-c3ccccc3)c2I)cc1,·,-11%[60.1 µM],·,·,·,·
O=C(N/N=C/c1ccc(O)cc1O)C1CC1,-2%,0%,0%,-4%,·,-17%
SMILES,Pol iota inh,POLK inh,FEN1 inhibitor,WRN helicase inh,Pol beta inh,Pol eta inh
COc1cc(/C=N/NC(=O)COc2ccc(-n3cnnn3)cc2)ccc1OCC(N)=O,?,?,9%,-6%,16µM*,-9%
COc1ccc(NC(=O)c2cc3cccc(OC)c3oc2=Nc2ccc(C(=O)O)cc2)cc1OC,-8%,-37%,-30%,-5%,?,14µM*
COc1cccc(NC(=O)NNC(=O)COc2ccc3ccccc3c2)c1,-14%,-21%,16%,-3%,-24%,0%
O=C(OCc1nnc(-c2ccc([N+](=O)[O-])cc2)o1)C1CC(=O)N(CCc2ccccc2)C1 (stereo unspecified),79µM*,-14%,3%,-30%,·,?
O=C1C=CC(=O)N1c1ccc2c(c1)C(NC(=O)C(F)(F)F)c1ccccc1-2 (stereo unspecified),22%,-14%,0%,56µM*,·,-2%
CCCN1CCN(CCCNC(=O)c2ccc3c(c2)sc2nc(-c4ccc(OCC)cc4)cn23)CC1,79µM*,-12%,-16%,·,?,-24%
CSC1=N/C(=C\c2ccc(Br)o2)C(=O)S1,7.1µM*,32µM*,-28%,?,40µM*,8.9µM*
COc1ccc(OCc2nn3c(-c4ccco4)nnc3s2)cc1,-7%,-6%,-8%,-10%,?,?
Cc1ccsc1CN(C(=O)COc1cccc(C)c1C)C1CCS(=O)(=O)C1 (stereo unspecified),26%,-2%,11%,·,-3%,·
CCCn1cc(S(=O)(=O)c2ccccc2)c(=O)c2cc(F)c(N3CCCCCC3)cc21,15%,-9%,-1%,·,-1%,2%
N#Cc1sc2nc(-c3ccccc3)cc(-c3ccco3)c2c1N,0.79µM*,50µM*,?,35µM*,40µM*,8.9µM*
CCc1ccc(NC(=O)CS(=O)CC(=O)Nc2ccc(-n3cnnn3)c(C)c2)cc1 (stereo unspecified),14%,-13%,-23%,-23%,25µM*,-2%
Cc1ccc(C(=O)O/N=C(\N)c2ccc(Br)cc2)cc1,89µM*,-23%,-5%,-2%[57.1 µM],?,-22%
O=C(O)c1ccc(N2CCCCC2)cc1O,18%,0%,18%,-7%,3%,-17%
O=C(COC(=O)c1ccc2ncsc2c1)NC(=O)C1CCCCC1,71µM*,-26%,14%,·,·,·
O=C(Nc1ccc(-c2nc3ccccc3o2)c(O)c1)c1cc(-n2cnnc2)ccc1Cl,?,-1%,?,-22%,35µM*,-20%
COc1ccc(OC)c(-c2nnc3n2N=C(c2ccc(OC)c(OC4CCOC4)c2)CS3)c1 (stereo unspecified),-21%,-1%,-1%,·,·,-14%
CN(C)/[N+]([O-])=N/Oc1ccc([N+](=O)[O-])cc1C(F)(F)F,25%,-8%,-13%,·,·,·
Cc1cccc(C)c1OCC(=O)Nc1nc(-c2ccc(Br)cc2)ns1,16%,-6%,13%,·,-4%,-21%
COC(=O)CCC(=O)OC1(C)C(=O)C=C2C=C(C3CC3)N(CCCCO)C=C2C1=O (stereo unspecified),25µM*,-30%,-4%,7%,-2%,7%
NS(=O)(=O)c1ccc(N/N=C/c2ccccc2C(=O)O)c([N+](=O)[O-])c1,58%,-18%,-2%,-16%,1%,-5%
